Reference: PubChem BioAssay (NCI)
Compounds without any hit were thinned out: in the full panel of roughly 79,000, 15% have a hit. Rule as the data show it: active = growth inhibition above about 70%; inactive = the rest.

Assays:
[1] = NCI Yeast Anticancer Drug Screen. Data for the rad50 strain (AID 155);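 also: 0% = growth of vehicle-only cultures of the same strain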; settings: S. cerevisiae rad50 strain growth inhibition; at 50.0 µM; stronger effect = higher value
In short: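 Yeast carrying a defined DNA repair defect were exposed to test compounds, and growth was compared with vehicle-treated controls to give percent inhibition.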

[2] = NCI Yeast Anticancer Drug Screen. Data for the mec2-1 strain (AID 157); settings: S. cerevisiae mec2-1 strain, at 50.0 µM, stronger effect = higher value
In short: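 Using mec2-1 yeast: add compound, measure growth, express inhibition versus vehicle-treated cultures.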

[3] = NCI Yeast Anticancer Drug Screen. Data for the sgs1 mgt1 strain (AID 161);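 also: 0% = growth of cultures given vehicle only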; settings: S. cerevisiae sgs1 mgt1 strain, at 50.0 µM, stronger effect = higher value
In short: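 Yeast cells carrying a defined DNA-repair defect were exposed to test compounds. Growth inhibition was measured relative to vehicle-treated controls.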

[4] = NCI Yeast Anticancer Drug Screen. Data for the cln2 rad14 strain (AID 165);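 also: 0% = growth equal to vehicle treated cultures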; settings: S. cerevisiae cln2 rad14 strain, at 50.0 µM, stronger effect = higher value
In short: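 Yeast strain cln2 rad14, bearing defects in cell cycle control and DNA repair, serves as the test system; values reflect growth inhibition compared with vehicle.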

[5] = NCI Yeast Anticancer Drug Screen. Data for the bub3 strain (AID 167); settings: S. cerevisiae bub3 mutant strain, at 50.0 µM, stronger effect = higher value
In short: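 Compounds were applied to a genetically altered yeast strain carrying a cell-cycle control defect. Growth inhibition was scored against vehicle-treated controls.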

[6] = NCI Yeast Anticancer Drug Screen. Data for the mlh1 rad18 strain (AID 175); settings: S. cerevisiae mlh1 rad18 strain growth inhibition; at 50.0 µM; stronger effect = higher value
In short: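 Steps: expose repair-defective yeast to compound; measure growth; express inhibition against vehicle-treated controls.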

Measured: growth inhibition

Cc1n(CC(=O)c2ccccc2)nc2sc(N)n[n+]12
inactive: [1] -50% | [2] -23.9% | [3] -68% | [4] -18.2% | [5] -14.8% | [6] -20.9%

CN(C)c1ccc([N+](=O)[O-])cc1
inactive: [1] -76.2% | [2] -24% | [3] -61.6% | [4] -43.1% | [5] -9.2% | [6] -57.4%

CC(=O)Nc1c(Nc2ccccc2)[nH]c(C)nc1=S
inactive: [1] -5.55% | [2] -9.35% | [3] -0.25% | [4] -17.4% | [5] -3.1% | [6] -9.8%

CC(=O)OCC1OC(n2c(O)c(/C=C3\C=Nc4ccccc43)sc2=S)C(OC(C)=O)C(OC(C)=O)C1OC(C)=O (configuration not stated)
inactive: [1] 20.4% | [2] -11.7% | [3] -15.4% | [4] 18.9% | [5] -3.5% | [6] 4.9%

CC(=O)OCC1OC(n2cnc3c(=S)nc[nH]c32)C(OC(C)=O)C1N(C)C(C)=S (configuration not stated)
inactive: [1] 38.5% | [2] -4% | [3] 37.6% | [4] 9.85% | [5] 1.25% | [6] 12.6%

Cc1c([N+](=O)[O-])cc(C(C)(C)C)c(OS(=O)(=O)N(C)C)c1[N+](=O)[O-]
inactive: [1] 34% | [2] 10.4% | [3] 34.5% | [4] 13.1% | [5] 18.1% | [6] 26.6%

O=C1CC2(CCCCC2)CC(=O)N1
inactive: [1] -6.25% | [2] -5.05% | [3] 8.3% | [4] -34.6% | [5] 6.9% | [6] -2.35%

Cc1c([N+](=O)[O-])cc(C(C)(C)C)c(OC(=S)N(C)C)c1[N+](=O)[O-]
inactive: [1] 26.9% | [2] 23.4% | [3] -1.75% | [4] 18% | [5] 14.7% | [6] 0.7%

CCCCOC(=O)C1C=C(N)CCC1 (configuration not stated)
inactive: [1] 12.8% | [2] 6.8% | [3] -3.35% | [4] -32.6% | [5] -9.05% | [6] -16.4%

O=C1CCSC(=S)N1c1ccc(F)cc1
inactive: [1] 7.15% | [2] -1.4% | [3] 2.2% | [4] -32.5% | [5] -22.9% | [6] 6.2%

O=c1c(-c2ccccc2)c2oc(c1-c1ccccc1)CSCc1cccc(c1)CSC2
inactive: [1] 15% | [2] -0.1% | [3] -3.55% | [4] -28.9% | [5] -20.6% | [6] 7.8%

OCCOc1ccc(OCCO)cc1
inactive: [1] -2.1% | [2] -5.65% | [3] -8.95% | [4] -39.7% | [5] 9.9% | [6] -8.45%

C=CCC12CC(COc3ccccc3C(N)=O)OC1=Nc1ccccc1NC2=O (configuration not stated)
inactive: [1] 0.55% | [2] 0.25% | [3] -27.6% | [4] -1.8% | [5] 0.8% | [6] -5.05%

O=C(Cc1ccccc1)OCC(=O)c1ccc(-c2ccccc2)cc1
inactive: [1] -1.05% | [2] 15.1% | [3] 0.9% | [4] 39.8% | [5] 19.1% | [6] -5.15%

C=CC(=O)OCCOCCOC
inactive: [1] -21.1% | [2] -15.9% | [3] -2.35% | [4] -5% | [5] -18.6% | [6] -14.4%

OC(CCN1CC2CCC(CC2)C1)(Cc1ccccc1)c1ccc(F)cc1 (configuration not stated)
inactive: [1] -3.8% | [2] -7.9% | [3] 23.1% | [4] -5.15% | [5] 22.6% | [6] -7.25%

Cc1ccc(C(O)c2ccccc2)cc1 (configuration not stated)
inactive: [1] 25.4% | [2] 6.55% | [3] 17.4% | [4] -61.6% | [5] 1.4% | [6] 9.5%

CC12C=CC(=O)C=C1CCC1C3CC(F)C(O)(C(=O)CO)C3(C)CC(O)C12F (configuration not stated)
inactive: [1] -6.35% | [2] 2.25% | [3] 3.25% | [4] 25.2% | [5] 14.8% | [6] 3.3%

NC(N)=NC1NCC(=O)S1 (configuration not stated)
inactive: [1] 0.2% | [2] -5.65% | [3] 4.3% | [4] 4.6% | [5] 7.15% | [6] 21.9%

CCN(CC)CCNC(=O)c1ccc(C)c(OCc2ccccc2)c1[N+](=O)[O-]
inactive: [1] -9.4% | [2] -9.25% | [3] 26.6% | [4] -26.8% | [5] 34.8% | [6] -19.6%

CN(CC(=O)O)c1ncc2c(n1)-c1ccccc1OC2c1ccccc1 (configuration not stated)
inactive: [1] 21.9% | [2] 19.6% | [3] 44.5% | [4] 47% | [5] 28.9% | [6] 67.8%

O=C(N=Nc1c(O)[nH]c2ccc(Br)cc12)c1ccncc1
inactive: [1] -1.75% | [2] 2.8% | [3] 9.6% | [4] 3.2% | [5] 8.25% | [6] -10.1%

NC(=O)N/N=C/C1CCc2ccccc2C1 (configuration not stated)
inactive: [1] 6.45% | [2] -10.4% | [3] -12.3% | [4] -6.2% | [5] -1.4% | [6] 1.5%

Cc1ccc(C(=O)c2ccccc2)cc1
inactive: [1] 26.1% | [2] 23.5% | [3] -11.8% | [4] -8.75% | [5] -0.6% | [6] -1.7%

Cc1cc2nccnc2cc1C
inactive: [1] -48.8% | [2] -65.8% | [3] -31.4% | [4] -3.4% | [5] -65.5% | [6] -23.2%

COc1ccc(/C=C2\C(=O)N(C(=O)c3ccc(NC(C)=O)cc3)N=C2C)cc1
inactive: [1] -27.6% | [2] -36.2% | [3] -39.2% | [4] -0.3% | [5] -20.9% | [6] -41.2%

CCOc1ccc(C2=NNC(=O)CC2)cc1
inactive: [1] 26% | [2] -8.55% | [3] -9.15% | [4] 14.3% | [5] 13.9% | [6] 17.6%

CC(C)OP(=O)(c1ccccc1)c1ccc2c(c1)OCCOCCOCCOCCO2 (configuration not stated)
inactive: [1] -3.05% | [2] -2.2% | [3] 0.75% | [4] 7.05% | [5] -2.1% | [6] 24.7%

Cc1cccc(C(=O)c2ccccc2Cc2cccc3ccccc23)c1C
inactive: [1] 5.1% | [2] -6.8% | [3] 7.2% | [4] -6.45% | [5] 9.5% | [6] -15.5%

CC(C)(C)c1ccc(OCCCl)c(Cl)c1
inactive: [1] 2.35% | [2] -2.45% | [3] 33.7% | [4] -41.9% | [5] 0.75% | [6] 6.3%

N#Cc1ccc(NN=NCCCCCCl)cc1
inactive: [1] 22.7% | [2] -3.2% | [3] 1.25% | [4] 8.5% | [5] 15.8% | [6] 1.55%

CCOc1ccccc1/C=N/NS(=O)(=O)c1ccc([N+](=O)[O-])cc1
inactive: [1] -19.2% | [2] -23.1% | [3] 2.55% | [4] -18.6% | [5] 12.9% | [6] -14.2%

CC(NC(=O)C(Cc1ccc(OC(=O)c2ccccc2)cc1)NC(=O)OC(C)(C)C)C(=O)NCC(=O)NC(Cc1ccccc1)NC(=O)OCc1ccccc1 (configuration not stated)
inactive: [1] -11.7% | [2] -24.6% | [3] -27.7% | [4] 7.35% | [5] -25.4% | [6] -8.95%

C=C1C(=O)O[C@H]2[C@H]1[C@H](OC(=O)/C(C)=C\C)CC(=C)[C@@H]1[C@H](O)[C@H]3O[C@@]3(C)[C@@]12O
inactive: [1] 3.85% | [2] -14.8% | [3] 21.2% | [4] 5.25% | [5] -5.95% | [6] -18%

NS(=O)(=O)c1ccc(N=Nc2c[nH]c(=O)c(O)c2)cc1
inactive: [1] 3.45% | [2] 4.95% | [3] -9.55% | [4] -37.4% | [5] -60.4% | [6] 2.3%

COCC12CC(CC1=O)C1C2ON2c3ccccc3C(=O)C12c1ccccc1 (configuration not stated)
inactive: [1] 50.9% | [2] -8.25% | [3] 36.8% | [4] 37.8% | [5] 26.9% | [6] 18.6%

CN1C(=O)C(=O)OC1=C(c1ccccc1)c1ccccc1
inactive: [1] 2.9% | [2] -4.6% | [3] 0.85% | [4] -30.9% | [5] -17.6% | [6] -18.2%

CCSCCNC(=O)NS(=O)(=O)c1ccc(C)cc1
inactive: [1] 4.85% | [2] -0.75% | [3] -6.45% | [4] 1.55% | [5] -11.4% | [6] 14%

Cn1ncc2c(=O)[nH]c(=S)[nH]c21
inactive: [1] -9.6% | [2] -4.4% | [3] -5.65% | [4] -32.1% | [5] -2.3% | [6] 3.6%

CCCCCCCCCCCCCCCC/C(C)=C\C(=O)OC
inactive: [1] 3.8% | [2] 20.3% | [3] 22.9% | [4] -0.9% | [5] 28.9% | [6] 16.1%

O=C(O)C1CCN(C(=O)Cc2ccccc2)CC1
inactive: [1] -12.5% | [2] -1.95% | [3] -2.15% | [4] -5.6% | [5] 0.05% | [6] -14.7%

CN(C(=O)CCC1OCCO1)c1cc([N+](=O)[O-])ccc1OCc1ccccc1
inactive: [1] 22.1% | [2] -1.05% | [3] 1.5% | [4] 9.8% | [5] 2% | [6] 15.2%
